Assay results as given in PubChem BioAssay AID488969 (Vanderbilt High Throughput Screening Facility, 2010).
The full ranking holds about 110,000 compounds; the median of “z-score” is about -0.1, and the highest 2% start at about 2. This excerpt belongs to a sample that is enriched for the highest values. Activity calls are given as the source filed them.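 Rule for the calls: active = z-score in the third read window above 3 or below -3; inactive = the rest.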

Biological target: Metabotropic glutamate receptor 8 (Rattus norvegicus) (UniProt P70579)
Test: mGluR8 Gi/Go-coupled signaling modulation – cell-based, rat, thallium flux, HTS, primary screen (AID 488969)
Conditions: HEK293 rat mGluR8, GIRK (G protein-gated inwardly rectifying potassium channel) thallium flux, FluoZin2; at 10 µM; stronger effect = higher value; submaximal glutamate (EC20) added with thallium

Chain of Metabotropic glutamate receptor 8 (Rattus norvegicus) (P70579 whole entry, looked up): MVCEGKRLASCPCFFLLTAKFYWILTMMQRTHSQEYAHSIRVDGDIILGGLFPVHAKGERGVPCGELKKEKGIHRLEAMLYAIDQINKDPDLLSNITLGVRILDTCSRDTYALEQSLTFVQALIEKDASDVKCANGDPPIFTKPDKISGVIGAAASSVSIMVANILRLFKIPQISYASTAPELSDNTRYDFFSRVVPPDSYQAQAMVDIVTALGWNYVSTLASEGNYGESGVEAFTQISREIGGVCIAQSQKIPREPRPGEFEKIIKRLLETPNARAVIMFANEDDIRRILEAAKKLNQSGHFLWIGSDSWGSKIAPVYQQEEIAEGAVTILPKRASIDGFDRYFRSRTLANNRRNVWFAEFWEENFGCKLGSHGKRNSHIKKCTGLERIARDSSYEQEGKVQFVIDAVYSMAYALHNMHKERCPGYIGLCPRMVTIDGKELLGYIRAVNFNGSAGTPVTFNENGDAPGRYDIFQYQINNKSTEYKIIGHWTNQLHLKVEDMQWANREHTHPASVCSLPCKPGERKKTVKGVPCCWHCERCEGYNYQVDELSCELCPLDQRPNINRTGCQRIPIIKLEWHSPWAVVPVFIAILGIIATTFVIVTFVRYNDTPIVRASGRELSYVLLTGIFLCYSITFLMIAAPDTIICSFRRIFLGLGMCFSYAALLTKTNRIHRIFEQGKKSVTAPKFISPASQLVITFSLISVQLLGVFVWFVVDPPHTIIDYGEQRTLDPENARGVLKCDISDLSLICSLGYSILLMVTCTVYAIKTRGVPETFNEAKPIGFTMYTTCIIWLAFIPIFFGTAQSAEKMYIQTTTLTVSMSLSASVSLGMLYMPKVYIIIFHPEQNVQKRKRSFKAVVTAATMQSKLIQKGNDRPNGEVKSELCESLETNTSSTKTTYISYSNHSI

SMILES | z-score
CCc1nc(SCC(=O)N2c3ccccc3CC2C)c2c(C)c(C)sc2n1 (stereo not drawn) | 0.0133
COc1ccc(/C=C/C(=O)c2sc(-c3ccccc3)nc2C)cc1 | 0.276
CCCC(=O)NC(NC(=S)Nc1c(C)n(C)n(-c2ccccc2)c1=O)C(Cl)(Cl)Cl (stereo not drawn) | -0.165
CC(=O)Nc1ccc(S(=O)(=O)NNC(=O)CCC(=O)Nc2cc(C)ccc2C)cc1 | -0.368
Cc1ccc(N=Cc2cc3c(cc2O)OC(N)=C(C#N)C3c2ccccc2)cc1 (stereo not drawn) | 6.28 (active)
CCN(CC)S(=O)(=O)c1ccc(/C=C/C(=O)Nc2ccc(F)c(F)c2F)cc1 | -0.0872
COC(=O)n1c(=S)oc2cc(Cl)ccc21 | 2.15
O=c1oc2ccccc2cc1-c1csc(NN=C2CCCCC2)n1 | -0.185
C=C(C)CN=C1SC(C(=O)Nc2sc3c(c2C(=O)OC)CCC3)C(N)=C1C(N)=O (stereo not drawn) | 0.236
Cc1ccccc1Nc1nc2nonc2nc1N1CCOCC1 | 6.03 (active)
CCC(C)(C)n1nnnc1CN1CCN(c2nc3cc(OC)ccc3cc2C#N)CC1 | -1.2
CCOC(=O)c1[nH]c2ccc(OC)cc2c1NC(=S)N1CCN(c2ccc(F)cc2)CC1 | 0.623
CCOc1ccc(N2C(=O)/C(=C/c3cc(OC)c(OC)c(OC)c3)N(CC(=O)OC)C2=S)cc1 | 14.1 (active)
COC(=O)c1cccc(NC(=O)NC23CC4CC(CC(C4)C2)C3)c1 | -0.16
CCOC(=O)Nc1nc(C)c(C(=O)N(C)C)s1 | -0.0609
CCCCC(=O)Nc1cc(C(=O)NCCc2ccccc2)ccc1Cl | 0.145
CCc1ccc(NC(=O)CSc2nc3ccccc3c(=O)n2CCCC(=O)N2CCCC2)cc1 | -0.305
Cc1ccc(-n2cc[nH]c2=S)cc1C | 1.42
CCc1ccc2nc(NC(=O)c3cc(C)on3)sc2c1 | 10.1 (active)
O=[N+]([O-])c1cnccc1Nc1cccc(F)c1 | 0.28
COc1cccc(NC(=O)CC2COc3ccccc3O2)c1 (stereo not drawn) | 5.36 (active)
Cc1ccc(-c2nnn(CC(=O)N3CCCCC3)n2)c(-n2cnnn2)c1 | 3.32 (active)
O=C(Cc1ccccc1)N/N=C/c1ccc(OC(=O)/C=C\c2ccco2)cc1 | -0.0554

SMILES | z-score
O=C(Nc1ccc(Cl)cc1)C1CCCN(S(=O)(=O)c2cnc[nH]2)C1 (stereo not drawn) | 0.605
CC(=O)Nc1c(-c2ccc(F)cc2)nc2ccccn12 | 2.25
CC(=O)Nc1ccc(NC(=O)COC(=O)Cc2cccs2)cc1 | -0.0463
CC(=O)c1c(C)nn(C(C)CC(=O)O)c1C (stereo not drawn) | -0.0267
Cc1[nH]c2ccccc2c1C(=O)CN1C(=O)NC2(CC(C)CC(C)(C)C2)C1=O (stereo not drawn) | -0.266
COc1cc(C(=S)N2CCC(C(N)=O)CC2)ccc1O | -0.479
Cc1ccc(OCc2nn3c(-c4ccco4)nnc3s2)cc1 | -1.14
COc1ccc(COC(=O)Nc2cc3c(C(F)(F)F)nn(C)c3s2)cc1 | -0.456
COc1ccc(NC(=O)Nc2ccc(C)cc2OC(F)F)cc1OC | -0.0436
O=C(COc1ccccc1)Nc1nnc(-c2ccc3c(c2)CCCC3)o1 | 1.27
CCC(=O)OCCn1c(Br)nc2c1c(=O)[nH]c(=O)n2C | -0.265
CCOC(=O)c1ccc(NC(=S)N2CCSC2c2ccc(Br)cc2)cc1 (stereo not drawn) | 0.308
CCc1ccc(N2C(=O)C(Cl)=C(N3CCOCC3)C2=O)cc1 | -0.428
Cn1ncc(Br)c1C(=O)N/N=C/c1cccc(OC2CSC2)c1 | -0.309
Cc1ccc(-n2c([C@@H]3C[C@H]3c3ccccc3)n[nH]c2=S)cc1 | 0.209
COc1cc(OC)nc(NC(=O)CSc2nnc(-c3ccccc3)n2C2CCCCC2)n1 | -0.277
CCOCCc1nnc(NC(=O)c2cccs2)s1 | -0.0424
CC1(C)CC(=O)c2c(nn(-c3ccccc3)c2N)C1 | -0.372
OCCN(Cc1ccccc1)Cc1ccc(C(F)(F)F)cc1 | -0.0102
CC(=O)NC(CC(=O)NC1CCCCCC1)c1ccccc1 (stereo not drawn) | 0.55
CCCCN(C)CCNC(=O)Cn1ncc2c(=O)oc3ccc(C)cc3c21 | -0.464
COc1ccc(CCn2c(C)cc(C(=O)CSc3nnnn3-c3ccccc3)c2C)cc1 | 0.292
O=C(CCCn1c(=S)[nH]c2ccccc2c1=O)NC1CCCCC1 | 0.0447

SMILES | z-score
O=C(NC1CCCCC1)C(c1ccc(F)cc1)N(Cc1ccc2c(c1)OCO2)C(=O)c1cnsn1 (stereo not drawn) | 0.366
COCCN=C1Sc2nc3c(C)cccc3cc2CN1Cc1ccco1 | 0.0241
N#Cc1c(-c2ccc(C(F)(F)F)cc2)cc(-c2ccccc2)[nH]c1=S | 1.24
CCN=c1scc(C)n1/N=C/c1ccc(O)c(O)c1O | -0.528
Clc1ccc2c(N3CCCC3)ccnc2c1 | 2.36
Cc1cccc(NC(=O)c2sc(NC(=O)COc3ccccc3)c(C#N)c2C)c1C | -0.152
CCOC(=O)Cn1c(=N)n(CCOc2cccc(C)c2)c2ccccc21 | 3.95 (active)
Cc1cc(-c2n[nH]c(=S)n2/N=C/C(Cl)=C/c2ccccc2)n[nH]1 | -0.527
COc1ccc(C)cc1S(=O)(=O)N(C)CC(=O)N1CCCCCC1 | -0.534
COc1ccccc1N1C(=O)CCC1(C#N)c1ccc(Br)cc1 (stereo not drawn) | -0.14
CCCCN(CCCC)C(=S)N/N=C/c1c(C)[nH]n(-c2ccccc2)c1=O | 10.4 (active)
CC(C)c1ccc(OCC(=O)N(Cc2ccccc2)c2ccccn2)cc1 | -0.499
Cc1ccc(C(=O)N2CCN(c3ccc([N+](=O)[O-])c(N4CCOCC4)c3)CC2)cc1 | -0.394
COc1ccc(C2CC(c3ccc(Cl)cc3)n3nc(N)nc3N2)cc1 (stereo not drawn) | 2.61
CCCn1nc(-c2ccccc2)c2nc3ccccc3nc21 | 0.0864
O=C(O)c1cc(NCc2ccccc2C(F)(F)F)ccc1N1CCOCC1 | -0.168
CC1=CC(C)(C)N(C(=O)CSc2ncn[nH]2)c2ccc(C)cc21 | 0.223
COc1ccc(OC)c(NC(=O)C2CCN(Cc3cnn(-c4ccccc4)c3-n3cccc3)CC2)c1 | -0.109
C/C(Cl)=C\Cn1c(NCCCn2ccnc2)nc2c1c(=O)n(C)c(=O)n2C | -0.632
O=C(Nc1cccc(-c2cc3ccccc3oc2=O)c1)c1ccc(Br)o1 | -0.101
Cc1c(NC(=O)C(C)OC(=O)c2cc(Cl)nc(Cl)c2)c(=O)n(-c2ccccc2)n1C (stereo not drawn) | 0.0979
Fc1cccc(C2NN=C(c3ccccc3)S2)c1 (stereo not drawn) | 6.37 (active)
COc1ccc(OCC(=O)NNC(=O)C(=O)Nc2ccc(C)cc2)cc1 | 2.73

SMILES | z-score
O=C(c1ccc(-n2cnnn2)cc1)N1CCCCC1 | 0.294
COC(=O)c1sccc1NC(=O)CSc1ccccc1NS(=O)(=O)c1cc(Cl)ccc1Cl | 8.63 (active)
O=C(N/N=C1\CCCc2ccccc21)c1ccc([N+](=O)[O-])cc1 | 1.47
CCN1C(=O)CC(N2CCN(c3ccc(C(=O)c4ccccc4)cc3)CC2)C1=O (stereo not drawn) | -0.153
Cc1cc(N2CCCCC2)n2ncc(-c3ccccc3)c2n1 | -0.231
COC(=O)c1cccc(NC(=S)NCc2ccc(Cl)cc2)c1 | 0.53
CCn1c(SCC(=O)Nc2cccc(NC(C)=O)c2)nnc1C(C)C | -0.322
CC(=O)c1cnn(-c2nc3c(C)cccc3s2)c1C | -0.111
O=C(CCCc1c[nH]c2ccccc12)N1CCN(c2ccc(N3CCOCC3)nn2)CC1 | -0.501
CCN(CC)C(=O)c1ccc(C)c(Br)c1 | -0.37
O=C(OCC#CCSc1nnc(-c2ccncc2)o1)c1sc2ccccc2c1Cl | 2.87
Cc1ccc(C(=O)COc2ccccc2-c2ccccc2)cc1 | -0.229
COc1ccccc1C(=O)NCC(=O)N/N=C/c1cc(Br)ccc1OC(=O)/C=C\c1ccco1 | -0.122
COC(=O)C(NC(=O)c1ccccc1Cl)(Nc1ncc(S(=O)(=O)c2ccc([N+](=O)[O-])cc2)s1)C(F)(F)F (stereo not drawn) | -0.242
S=C(Nc1ccccc1)Nc1ccc(Cl)cc1Cl | 1.43
N/C(=N\OC(=O)CSc1ccccc1)c1cccc([N+](=O)[O-])c1 | -0.477
C=CCc1c(C)nc(SC)nc1Nc1ccccc1 | -0.563
CCn1c(CCCOc2ccc(Cl)cc2Cl)nnc1SCC(=O)Nc1cccc(F)c1 | -0.135
CC(C)(CNC(=O)/C=C/c1ccc(F)cc1)CNC(=O)/C=C/c1ccc(F)cc1 | -0.186
O=C(NC1CCCCCC1)c1cccc(N2CCCC2=O)c1 | -0.399
CCC1CCCCN1CCCn1c(=S)[nH]c2ccccc2c1=O (stereo not drawn) | 7.04 (active)
CCCCn1c(-c2csc3c2CCC(C)C3)n[nH]c1=S (stereo not drawn) | 7.55 (active)
Cc1ccc(OCc2n[nH]c(=S)n2C2CCCCC2)cc1 | -1.04

SMILES | z-score
COc1ccc(C(=O)N(C(C)C)C(C)C)c(OC)c1 | 0.14
Cc1oc(/C=N/NC(=O)CN(c2ccccc2Br)S(C)(=O)=O)cc1Br | -0.262
CCc1cc2c(=O)c(Oc3ccccc3)c(C)oc2cc1O | 0.432
Cc1cnc(NC(=O)CSc2nc3ccccc3c(=O)[nH]2)s1 | 2.14
O=C(CN1C(=O)c2cccc3cccc(c23)C1=O)N1CCN(c2ccccn2)CC1 | 8.64 (active)
COC(=O)CSc1nc2nc(C)cc(C)n2n1 | -0.251
C=C1c2cc(C)ccc2NC(=O)N1c1ccc(C)cc1 | -0.68
CC(C)(C)S(=O)(=O)c1nc2ccccc2s1 | 0.279
O=C(O)Cn1c(SCc2cccc3ccccc23)nc2ccccc21 | 1.11
CC(OC(=O)CN1C(=O)C2CCCCC2C1=O)C(=O)Nc1ncc(Cl)cc1Cl (stereo not drawn) | 0.031
O=C(c1sc2cc(F)ccc2c1Cl)N1CCN(c2cccc(Cl)c2)CC1 | -0.403
COCCNC(=O)CN1C(=O)CSc2ncccc21 | 3.57 (active)
CCOc1cc2[nH]c(=S)n(C(C)C)c(=O)c2cc1OCC | 9.84 (active)
COC(=O)c1cc(NC(=O)C23CCC(C)(C(=O)O2)C3(C)C)cc(C(=O)OC)c1 (stereo not drawn) | 0.577
Cc1cccc(N2C(=O)CC(Sc3nc(-c4ccccc4)c4cc(Cl)ccc4n3)C2=O)c1 (stereo not drawn) | -0.887
CC(=O)c1c(N2CCN(C)CC2)[nH]c(-c2ccccc2)nc1=S | 0.167
COc1ccc(NC(=O)CSc2nnc(Cc3cccn3C)n2-c2ccc(F)cc2)cc1OC | -0.626
O=C(O)c1ccc(CNCc2c(Cl)cccc2Cl)cc1 | 0.0291
O=C(Nc1ccc(Cl)cc1)Nc1cccnc1 | 0.471
Brc1ccccc1-c1nnc2sc(Cc3ccccc3)nn12 | -2.32
COc1cc(NC(=O)C2CC2C)c(C(=O)O)cc1OC (stereo not drawn) | -0.191
